Laboratory results reported in PubChem BioAssay (NCI).
This is part of a sample that, as a whole, favours compounds with a hit. Of some 83,000 tested, about 20% had one in any assay.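 Assay: single dose, 48 h. Readout: percent growth (0 = no net growth; negative = cell death). Active: <10.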 Unmarked numbers belong to inactive results. The source made the active and inactive calls.

tested on: HL-60(TB) leukemia; assay: NCI-60 one-dose screen, 48 h (100 = growth as untreated, 0 = no growth, -100 = all killed); details: 10 µM unless noted

Structure (SMILES) | growth
COc1cc2ncnc(Nc3ccc(F)c(Cl)c3)c2cc1NC(=O)/C=C/CN1CCCCC1 | -50.2% (active)
COC(=O)c1c2c(c(C)[n+]([O-])c1C)C(=O)C(NCc1ccc(F)c(F)c1)=CC2=O | -23.6% (active)
CCCCCc1c(C)[nH]c(/C=C2\N=C(c3ccc[nH]3)C=C2CC)c1C | -62% (active)
CC(=O)N1N=C(c2ccc(Nc3nc(Nc4ccc(F)cc4)nc(Nc4ccc(Cl)cc4)n3)cc2)CC1c1ccc(N(C)C)cc1 (stereo not given) | 19%
O=S(=O)(c1ccc(OCCO)cc1)c1ccc(OCCO)cc1 | -0.844% (active)
CS(=O)CCCCCN=C=S (stereo not given) | -33.9% (active)
CCNCCNc1cc(-c2ccc(Cl)c(Cl)c2)c(C#N)c2nc3ccccc3n12 | -62.3% (active)
Cc1ncc(C(=O)Nc2ccc(CN3CCN(C)CC3)c(C(F)(F)F)c2)cc1C#Cc1cnc(N)c2ccncc12 | -52.8% (active)
COC(=O)CC[C@@H](C)[C@H]1CC[C@H]2C3CC[C@@H]4C[C@@H]5CC[C@]4(C)[C@@]3(O5)[C@H](Br)[C@@H](Br)[C@]12C (stereo not given in full) | 81.2%
COc1cc(OC)c2cc(C(=O)O)c(=O)oc2c1 | 66%
Cc1ccc(Nc2nc(N)nc(CSCC(=O)NN)n2)cc1 | 20.5%
COc1cc(C2CC(c3ccc(N(C)C)cc3)=NN2C(C)=O)cc(OC)c1OC (stereo not given) | -3.98% (active)
Cc1ccc(S(=O)(=O)NCN2C(=O)c3ccccc3C2=O)cc1 | 106%
Cc1ccc2[nH]c3nc4cccnc4c(C)c3c2c1 | 83.5%
CC(=O)[C@@H]1CC[C@]2(C(=O)O)CC[C@]3(C)[C@H](CC[C@@H]4[C@@]5(C)Cc6c([nH]c7ccccc67)C(C)(C)[C@@H]5CC[C@]43C)[C@@H]12 | 53.4%
CN1CCN(CCNC(=O)c2cccc(CN3c4cccc5c4C(=Cc4cccnc43)N(C)C5=O)c2)CC1 | -6.25% (active)
Cn1cc(-c2nonc2-c2cn(C)c3ccccc23)c2ccccc21 | -27% (active)
Cn1cc(-c2nc(-c3cn(C)c4ncccc34)cs2)c2cc(F)ccc21 | 30.7%
Cc1c(-c2ccc(O)cc2)n(Cc2ccc(OCCN3CCCCCC3)cc2)c2ccc(O)cc12 | 74.6%
O=C(NCCNc1nccc(-c2c(-c3cccc(F)c3)nc3sccn23)n1)c1ccc(Cl)cc1 | 99.1%

Structure (SMILES) | growth
CS(=O)(=O)N1CCN(Cc2cc3nc(-c4cccc5[nH]ncc45)nc(N4CCOCC4)c3s2)CC1 | 23.6%
CCOC(=O)c1nnn(-c2ccccc2)c1C1=CN(C)CCC1 | 84.4%
N/C(=N\N=C\c1cc2ccccc2[nH]1)N/N=C/c1cc2ccccc2[nH]1 | 101%
CCc1cnc2ccccc2c1/C=C/c1ccc(N(C)C)cc1 | 12.9%
COc1ccc(Nc2nc(N)nc3c2CCc2occc2-3)cc1 | 88.8%
FC(F)(F)c1cc(-c2nnc3n2N=C(N2CCCC2)CS3)cc(C(F)(F)F)c1 | 113%
CCN1CCN(CC(=O)N2c3cccc4cccc(c34)N(C(=O)CN3CCN(CC)CC3)C2c2cn(-c3ccccc3)nc2-c2cccc([N+](=O)[O-])c2)CC1 | -63.9% (active)
O=c1[nH]c(-c2ccccn2)nc2sc3c(c12)CCCCC3 | 21.8%
O=C1/C(=C/c2ccc(-c3ccc(Cl)cc3)o2)SC(=S)N1CCc1ccc(O)cc1 | 8.32% (active)
COc1ccc(/C(=C\c2cc(OC)c(OC)c(OC)c2)C(=O)N2CCCNCC2)cc1 | 96.4%
O=C1C2(c3ccccc3)C(c3ccccc3)=C(c3ccccc3)C1(c1ccccc1)C1CC=CC12 (stereo not given) | 76.3%
CCOC(=O)c1ccc(NC(=S)P(=O)(c2ccccc2)c2ccccc2)cc1 | 80.4%
CCC([N+](=O)[O-])S(=O)(=O)c1ccc(C)cc1 (stereo not given) | 132%
COC(=O)[C@]12CC[C@@H](C)[C@H](C)[C@@H]1C1=CC[C@@H]3[C@@]4(C)C(c5ncon5)=C[C@@](C)(CO)C4=CC[C@@]3(C)[C@]1(C)CC2 | -33.9% (active)
Cc1c(NCc2nnc3n(Cc4ccccc4)c(=O)c4c5c(sc4n23)CCCC5)c(=O)n(-c2ccccc2)n1C | 80%
O=C(/C(Cl)=N/O)c1ccc(-c2ccccc2)cc1 | 69.2%
CC1(C)CC[C@]2(CO)CC[C@]3(C)[C@](O)([C@H](O)C[C@@H]4[C@@]5(C)CCCNC(C)(C)[C@@H]5CC[C@]43C)[C@@H]2C1 | 71%
Oc1cccc(CCc2ccc(Oc3cc(CCc4cccc(O)c4)cc(O)c3O)cc2)c1 | 15.3%
CSc1ccc(Cl)c(C(=O)Nc2sccc2C(N)=O)c1 | 91.3%
Cc1cccc(/C=C2\CN(C(=O)OC(C)(C)C)C/C(=C\c3cccc(C)c3)C2=O)c1 | 90.2%
